Assay results taken from the supplement of paper PMC6411743.
± gives the standard deviation of the averaged measurements. Of roughly 6,500 targets only a part is listed; those with the largest changes were picked by preference.

Compound: Nc1ncnc2c1ncn2[C@@H]1O[C@H](COP(=O)(O)OP(=O)(O)OP(=O)(O)O)[C@@H](O)[C@H]1O [adenosine triphosphate]
Test: NP40-soluble protein abundance relative to vehicle (solubility fold change) (ratio); higher = more soluble protein in presence of ATP
How it was run: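 Jurkat crude lysate (Dounce-homogenised) was treated with eight concentrations from 0.1 to 10 mM for 10 min at room temperature, then 3 min at 37 °C. It was solubilised with 0.8% NP40 and benzonase (60 min, 4 °C) and ultracentrifuged, and the supernatant was TMT-labelled for LC-MS/MS. Intensities were vsn-normalised, and the value is the fold change against the NP40-processed vehicle per replicate, from three independent experiments.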

Sequence of UniProt P26368 (P26368 whole entry): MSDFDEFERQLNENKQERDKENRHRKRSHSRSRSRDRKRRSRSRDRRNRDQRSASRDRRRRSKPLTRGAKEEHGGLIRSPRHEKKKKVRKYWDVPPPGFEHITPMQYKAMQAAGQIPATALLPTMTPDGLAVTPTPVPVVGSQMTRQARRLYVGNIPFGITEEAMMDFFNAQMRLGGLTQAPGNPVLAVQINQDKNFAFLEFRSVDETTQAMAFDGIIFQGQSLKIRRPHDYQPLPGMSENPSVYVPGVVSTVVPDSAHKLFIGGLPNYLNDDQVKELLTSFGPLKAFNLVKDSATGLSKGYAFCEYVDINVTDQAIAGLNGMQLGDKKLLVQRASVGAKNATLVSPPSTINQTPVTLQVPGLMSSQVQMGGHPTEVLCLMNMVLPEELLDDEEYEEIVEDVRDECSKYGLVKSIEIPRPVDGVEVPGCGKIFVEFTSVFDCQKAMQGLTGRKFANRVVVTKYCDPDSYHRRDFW
Sequence of UniProt P62937 (P62937 whole entry, looked up): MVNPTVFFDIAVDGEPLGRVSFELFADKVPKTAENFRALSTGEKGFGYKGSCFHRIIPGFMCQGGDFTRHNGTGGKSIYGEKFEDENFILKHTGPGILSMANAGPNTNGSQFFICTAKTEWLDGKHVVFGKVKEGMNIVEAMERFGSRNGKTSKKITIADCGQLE
Sequence of UniProt P50897 (P50897 whole entry): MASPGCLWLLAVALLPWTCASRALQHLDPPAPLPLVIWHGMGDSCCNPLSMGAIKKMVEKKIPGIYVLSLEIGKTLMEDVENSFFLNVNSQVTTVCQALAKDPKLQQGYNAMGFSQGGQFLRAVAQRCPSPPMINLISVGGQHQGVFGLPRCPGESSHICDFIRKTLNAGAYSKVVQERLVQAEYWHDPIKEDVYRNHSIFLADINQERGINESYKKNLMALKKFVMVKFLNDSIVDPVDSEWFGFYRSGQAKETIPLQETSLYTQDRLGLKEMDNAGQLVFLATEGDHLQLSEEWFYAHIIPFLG
Sequence of UniProt Q01196 (Q01196 whole entry): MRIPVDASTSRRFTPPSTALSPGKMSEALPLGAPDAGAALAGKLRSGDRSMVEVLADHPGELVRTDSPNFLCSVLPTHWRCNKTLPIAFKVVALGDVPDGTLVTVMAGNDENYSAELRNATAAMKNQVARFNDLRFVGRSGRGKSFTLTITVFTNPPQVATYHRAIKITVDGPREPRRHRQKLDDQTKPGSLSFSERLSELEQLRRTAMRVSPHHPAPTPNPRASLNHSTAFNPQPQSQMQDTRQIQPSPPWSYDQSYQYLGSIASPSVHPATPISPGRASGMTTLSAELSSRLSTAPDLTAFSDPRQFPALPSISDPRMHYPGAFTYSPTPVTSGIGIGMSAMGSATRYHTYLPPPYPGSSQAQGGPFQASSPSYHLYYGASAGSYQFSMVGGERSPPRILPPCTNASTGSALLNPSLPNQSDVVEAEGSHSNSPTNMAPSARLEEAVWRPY
Sequence of UniProt P51580 (P51580 whole entry): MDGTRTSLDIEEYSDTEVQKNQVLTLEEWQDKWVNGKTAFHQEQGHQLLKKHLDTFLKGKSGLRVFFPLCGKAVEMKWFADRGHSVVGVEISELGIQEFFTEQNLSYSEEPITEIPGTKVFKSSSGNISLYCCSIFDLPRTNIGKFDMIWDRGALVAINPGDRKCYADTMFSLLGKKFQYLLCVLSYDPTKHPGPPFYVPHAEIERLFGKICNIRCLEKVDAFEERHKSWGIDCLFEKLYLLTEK
Sequence of UniProt P06493 (P06493 whole entry, looked up): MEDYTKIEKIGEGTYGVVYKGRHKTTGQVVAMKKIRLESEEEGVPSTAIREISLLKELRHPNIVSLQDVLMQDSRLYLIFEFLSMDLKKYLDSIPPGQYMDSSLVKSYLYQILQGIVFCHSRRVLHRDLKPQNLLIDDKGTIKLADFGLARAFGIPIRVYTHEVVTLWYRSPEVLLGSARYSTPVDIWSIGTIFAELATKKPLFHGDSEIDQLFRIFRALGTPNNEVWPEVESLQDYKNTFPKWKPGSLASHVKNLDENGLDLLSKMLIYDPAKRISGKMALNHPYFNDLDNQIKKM
Sequence of UniProt P42285 (P42285 whole entry): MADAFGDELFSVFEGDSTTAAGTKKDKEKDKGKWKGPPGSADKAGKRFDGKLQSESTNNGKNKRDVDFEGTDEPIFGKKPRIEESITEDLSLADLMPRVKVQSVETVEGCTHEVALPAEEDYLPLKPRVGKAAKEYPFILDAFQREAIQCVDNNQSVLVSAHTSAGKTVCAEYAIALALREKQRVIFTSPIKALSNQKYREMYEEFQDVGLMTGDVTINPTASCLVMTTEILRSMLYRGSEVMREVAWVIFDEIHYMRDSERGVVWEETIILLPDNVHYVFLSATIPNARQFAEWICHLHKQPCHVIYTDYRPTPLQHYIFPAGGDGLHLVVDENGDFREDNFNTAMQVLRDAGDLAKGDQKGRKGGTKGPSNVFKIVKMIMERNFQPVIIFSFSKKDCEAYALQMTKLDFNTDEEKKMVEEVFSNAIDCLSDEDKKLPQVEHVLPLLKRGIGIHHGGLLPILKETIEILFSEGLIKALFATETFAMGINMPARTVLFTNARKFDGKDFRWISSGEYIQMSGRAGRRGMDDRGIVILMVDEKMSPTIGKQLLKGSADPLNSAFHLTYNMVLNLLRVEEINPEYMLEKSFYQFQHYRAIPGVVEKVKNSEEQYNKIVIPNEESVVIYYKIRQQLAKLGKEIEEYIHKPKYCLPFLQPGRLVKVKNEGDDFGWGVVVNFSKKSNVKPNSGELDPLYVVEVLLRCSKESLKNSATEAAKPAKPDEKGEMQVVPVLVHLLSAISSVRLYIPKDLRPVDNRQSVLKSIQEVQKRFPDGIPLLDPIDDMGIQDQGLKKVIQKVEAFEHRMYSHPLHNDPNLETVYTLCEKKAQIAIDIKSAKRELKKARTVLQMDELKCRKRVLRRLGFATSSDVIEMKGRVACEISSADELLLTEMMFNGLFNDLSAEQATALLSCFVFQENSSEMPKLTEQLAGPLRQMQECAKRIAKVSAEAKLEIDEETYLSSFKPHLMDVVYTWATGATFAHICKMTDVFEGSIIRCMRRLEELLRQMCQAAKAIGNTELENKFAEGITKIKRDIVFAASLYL
Sequence of UniProt P26639 (P26639 whole entry): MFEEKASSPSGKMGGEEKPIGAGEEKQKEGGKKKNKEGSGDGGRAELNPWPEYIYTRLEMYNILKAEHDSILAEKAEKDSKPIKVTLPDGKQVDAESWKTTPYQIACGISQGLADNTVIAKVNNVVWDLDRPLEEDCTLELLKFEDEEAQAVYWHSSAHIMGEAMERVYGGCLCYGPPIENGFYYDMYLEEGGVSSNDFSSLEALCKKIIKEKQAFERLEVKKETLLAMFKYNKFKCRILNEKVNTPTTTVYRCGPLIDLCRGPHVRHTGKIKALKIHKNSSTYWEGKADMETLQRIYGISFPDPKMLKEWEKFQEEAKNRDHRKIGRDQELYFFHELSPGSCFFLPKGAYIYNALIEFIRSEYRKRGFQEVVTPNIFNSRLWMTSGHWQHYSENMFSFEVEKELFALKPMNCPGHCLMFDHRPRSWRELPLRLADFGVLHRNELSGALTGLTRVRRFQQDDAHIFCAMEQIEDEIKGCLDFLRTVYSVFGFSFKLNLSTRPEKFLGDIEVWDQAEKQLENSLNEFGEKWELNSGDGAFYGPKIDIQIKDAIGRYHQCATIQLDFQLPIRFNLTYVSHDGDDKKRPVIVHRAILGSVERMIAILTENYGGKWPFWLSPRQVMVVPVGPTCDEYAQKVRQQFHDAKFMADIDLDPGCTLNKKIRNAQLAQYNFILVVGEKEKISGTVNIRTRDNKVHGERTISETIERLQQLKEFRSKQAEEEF
Sequence of UniProt P46527 (P46527 whole entry): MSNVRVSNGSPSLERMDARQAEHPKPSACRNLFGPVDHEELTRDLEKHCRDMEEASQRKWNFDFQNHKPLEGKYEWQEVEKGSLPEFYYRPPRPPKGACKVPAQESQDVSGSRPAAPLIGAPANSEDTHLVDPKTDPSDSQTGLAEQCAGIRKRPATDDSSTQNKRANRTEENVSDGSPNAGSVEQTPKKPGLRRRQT
Sequence of UniProt Q00534 (Q00534 whole entry): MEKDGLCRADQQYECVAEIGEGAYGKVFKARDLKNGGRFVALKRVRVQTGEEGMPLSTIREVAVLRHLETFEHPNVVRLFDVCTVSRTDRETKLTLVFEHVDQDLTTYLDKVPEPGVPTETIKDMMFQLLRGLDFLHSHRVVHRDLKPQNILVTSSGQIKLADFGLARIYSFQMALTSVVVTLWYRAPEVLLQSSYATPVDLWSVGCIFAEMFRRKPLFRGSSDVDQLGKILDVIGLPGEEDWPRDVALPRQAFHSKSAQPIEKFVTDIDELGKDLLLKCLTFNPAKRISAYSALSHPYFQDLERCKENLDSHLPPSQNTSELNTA
Sequence of UniProt P50990 (P50990 whole entry): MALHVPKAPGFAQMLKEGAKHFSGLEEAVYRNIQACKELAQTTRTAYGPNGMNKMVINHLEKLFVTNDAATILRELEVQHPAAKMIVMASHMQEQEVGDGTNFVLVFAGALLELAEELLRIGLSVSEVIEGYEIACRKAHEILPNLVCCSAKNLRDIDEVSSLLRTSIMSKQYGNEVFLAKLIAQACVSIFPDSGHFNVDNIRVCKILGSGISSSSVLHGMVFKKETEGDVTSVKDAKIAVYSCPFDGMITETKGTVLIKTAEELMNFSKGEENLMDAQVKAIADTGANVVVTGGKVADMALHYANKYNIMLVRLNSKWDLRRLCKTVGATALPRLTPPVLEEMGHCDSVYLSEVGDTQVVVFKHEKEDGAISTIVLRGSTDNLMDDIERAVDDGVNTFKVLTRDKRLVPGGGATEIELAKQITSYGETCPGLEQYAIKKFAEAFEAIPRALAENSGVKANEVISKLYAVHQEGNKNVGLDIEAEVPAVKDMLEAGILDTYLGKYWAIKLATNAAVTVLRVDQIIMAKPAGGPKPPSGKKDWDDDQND
Sequence of UniProt P01034 (P01034 whole entry): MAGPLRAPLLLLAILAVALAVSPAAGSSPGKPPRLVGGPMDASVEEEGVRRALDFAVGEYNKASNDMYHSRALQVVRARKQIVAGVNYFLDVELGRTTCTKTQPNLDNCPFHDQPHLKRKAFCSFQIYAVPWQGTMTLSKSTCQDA

Target	NP40-soluble protein abundance (concentration: 1mM)	NP40-soluble protein abundance (concentration: 2mM)	NP40-soluble protein abundance (concentration: 4mM)	NP40-soluble protein abundance (concentration: 6mM)	NP40-soluble protein abundance (concentration: 8mM)	NP40-soluble protein abundance (concentration: 10mM)
VAMP7 (UniProt P51809)	0.955 ± 0.046	0.958 ± 0.05	0.938 ± 0.028	0.894 ± 0.1	0.943 ± 0.044	0.945 ± 0.044
RFC3 (UniProt P40938)	1.25 ± 0.036	1.3 ± 0.041	1.31 ± 0.041	1.31 ± 0.039	1.35 ± 0.061	1.36 ± 0.046
UniProt O94925|O94925-3	1.02 ± 0.071	0.968 ± 0.035	0.981 ± 0.078	0.944 ± 0.05	0.978 ± 0.061	0.947 ± 0.039
UniProt P06576|F8W0P7	0.822 ± 0.18	1.04 ± 0.22	0.825 ± 0.21	1.07 ± 0.2	1.05 ± 0.16	0.814 ± 0.21
IDH1 (UniProt O75874)	0.993 ± 0.056	0.988 ± 0.038	0.94 ± 0.052	0.94 ± 0.081	0.957 ± 0.04	0.949 ± 0.027
UniProt P50213|H0YLF8	0.98 ± 0.039	0.963 ± 0.04	0.922 ± 0.036	0.95 ± 0.058	0.949 ± 0.057	0.932 ± 0.043
UniProt P61201|P61201-2	0.9548 ± 0.0092	0.945 ± 0.031	0.9178 ± 0.005	0.968 ± 0.03	0.912 ± 0.043	0.916 ± 0.026
UniProt P62937|P62937-2	0.914 ± 0.063	1.02 ± 0.05	0.894 ± 0.091	0.992 ± 0.084	0.882 ± 0.11	0.962 ± 0.056
UniProt P06493	1.05 ± 0.054	1.06 ± 0.053	1.03 ± 0.063	1.03 ± 0.1	1.05 ± 0.058	1.05 ± 0.015
IARS (UniProt P41252)	1.1 ± 0.14	1 ± 0.072	0.974 ± 0.058	0.905 ± 0.059	1.05 ± 0.035	0.975 ± 0.078
DCK (UniProt P27707)	0.955 ± 0.067	0.98 ± 0.052	0.914 ± 0.046	0.935 ± 0.093	0.933 ± 0.03	0.948 ± 0.044
UniProt Q01196|Q01196-8|Q01196-2	1.07 ± 0.026	1.08 ± 0.024	1.11 ± 0.016	1.17 ± 0.034	1.15 ± 0.028	1.21 ± 0.034
PPT1 (UniProt P50897)	0.942 ± 0.054	0.92 ± 0.019	0.877 ± 0.034	0.957 ± 0.035	0.903 ± 0.016	0.86 ± 0.039
UniProt Q00653|Q00653-4	1.006 ± 0.0072	0.99 ± 0.026	0.971 ± 0.025	0.995 ± 0.022	0.965 ± 0.021	0.973 ± 0.012
XRCC5 (UniProt P13010)	1.04 ± 0.055	1.01 ± 0.051	0.996 ± 0.039	0.961 ± 0.076	1 ± 0.024	0.993 ± 0.057
CST3 (UniProt P01034)	0.964 ± 0.083	0.971 ± 0.063	1 ± 0.11	1.03 ± 0.11	1.05 ± 0.15	1.05 ± 0.14
UniProt Q01082|Q01082-3	0.887 ± 0.029	0.899 ± 0.014	0.928 ± 0.03	1.05 ± 0.037	1.04 ± 0.06	1.07 ± 0.048
UniProt Q06787-5|Q06787-6|Q06787-8|Q06787|Q06787-3|Q06787-7|Q06787-9|R9WNI0	1.16 ± 0.14	1.27 ± 0.1	1.56 ± 0.17	1.83 ± 0.13	2.14 ± 0.19	2.48 ± 0.15

Target	NP40-soluble protein abundance (concentration: 1mM)	NP40-soluble protein abundance (concentration: 2mM)	NP40-soluble protein abundance (concentration: 4mM)	NP40-soluble protein abundance (concentration: 6mM)	NP40-soluble protein abundance (concentration: 8mM)	NP40-soluble protein abundance (concentration: 10mM)
CDKN1B (UniProt P46527)	0.964 ± 0.099	0.998 ± 0.057	0.985 ± 0.08	1.09 ± 0.077	0.919 ± 0.071	0.916 ± 0.1
UniProt P12268|H0Y4R1	1.14 ± 0.2	0.858 ± 0.18	0.957 ± 0.03	0.745 ± 0.14	0.636 ± 0.064	0.587 ± 0.058
UniProt P42285	1.07 ± 0.07	1.06 ± 0.035	1.09 ± 0.033	1.07 ± 0.031	1.2 ± 0.013	1.21 ± 0.066
SFPQ (UniProt P23246)	1.125 ± 0.0082	1.302 ± 0.0053	1.67 ± 0.042	1.72 ± 0.18	1.81 ± 0.11	1.68 ± 0.17
TPMT (UniProt P51580)	1 ± 0.084	1 ± 0.077	0.985 ± 0.064	0.954 ± 0.12	0.992 ± 0.057	0.979 ± 0.044
CCT8 (UniProt P50990)	0.976 ± 0.029	0.909 ± 0.033	0.823 ± 0.036	0.86 ± 0.12	0.842 ± 0.081	0.835 ± 0.063
UniProt Q01826|Q01826-2	0.952 ± 0.051	0.96 ± 0.023	0.919 ± 0.039	0.96 ± 0.031	0.928 ± 0.02	0.922 ± 0.011
UniProt P26639	1 ± 0.1	0.988 ± 0.075	0.95 ± 0.078	0.928 ± 0.11	0.989 ± 0.054	0.949 ± 0.042
ARL3 (UniProt P36405)	0.978 ± 0.0088	0.944 ± 0.057	0.937 ± 0.057	0.926 ± 0.066	0.945 ± 0.037	0.946 ± 0.049
CTBS (UniProt Q01459)	0.951 ± 0.04	0.98 ± 0.028	0.939 ± 0.038	0.957 ± 0.038	0.932 ± 0.032	0.955 ± 0.013
GSTM2 (UniProt P28161)	0.96 ± 0.07	0.952 ± 0.054	0.886 ± 0.043	0.889 ± 0.035	0.911 ± 0.058	0.861 ± 0.056
SOAT1 (UniProt P35610)	1.02 ± 0.042	1 ± 0.028	0.999 ± 0.055	0.97 ± 0.029	1.03 ± 0.019	0.971 ± 0.041
CDK6 (UniProt Q00534)	0.984 ± 0.047	0.999 ± 0.051	0.988 ± 0.05	0.955 ± 0.058	0.966 ± 0.041	0.974 ± 0.064
UniProt P09471-2	1.04 ± 0.059	0.979 ± 0.043	0.949 ± 0.052	0.975 ± 0.1	0.9637 ± 0.0096	0.969 ± 0.014
SRM (UniProt P19623)	1.03 ± 0.12	1.01 ± 0.1	1 ± 0.083	0.929 ± 0.12	0.998 ± 0.071	0.997 ± 0.068
UniProt P26368|P26368-2	1.96 ± 0.078	1.99 ± 0.078	2.01 ± 0.076	2.06 ± 0.032	2.11 ± 0.079	2.09 ± 0.12
EMD (UniProt P50402)	1.13 ± 0.096	1.16 ± 0.1	1.14 ± 0.11	1.11 ± 0.1	1.12 ± 0.086	1.15 ± 0.05
